Results published in PubChem BioAssay AID493169 (National Center for Advancing Translational Sciences (NCATS), 2011).
Results filed as inconclusive are left out. Where a call stands in place of a potency, no number is given. The source made the active and inactive calls. Calls follow the shape of the dose curve; as a rule, active = well fitted inhibition curve with a large enough effect; inconclusive = small, poorly fitted or top-dose-only effect; inactive = flat fitted curve, though single readings scatter.

assay: CHOP2 Reporter Counterscreen Assay for Inhibitors of Ubiquitin-specific Protease USP2a; settings: purified enterokinase, fluorogenic substrate, 485/531 nm; series mostly up to 38.3 µM;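 also: activated enterokinase alone at 50 pM in a cell-free format rather than USP2a or CHOP2; nearly all actives have a fitted effect of over 55% in size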
Text: NIH Molecular Libraries Probe Centers Network [MLPCN] NIH Chemical Genomics Center [NCGC] MLPCN Grant: XO1-MH079852-01 PI Name: Nicholson, Ben. Progenra Inc, Malvern, PA NCGC Assay Overview: Homeostasis of cellular proteins is maintained through a combination of synthesis and degradation. The pathway that accounts for the majority of protein degradation is the ubiquitin-proteasomal pathway. Ubiquitin (Ub) is highly conserved in all cells and the generation of a multi-Ub chain typically targets proteins for degradation by the proteasome. However, ubiquitination is highly reversible and dynamic. Deubiquitination, the reverse process, is catalyzed through the action of enzymes referred to as isopeptidases or deubiquitinating enzymes (DUBs). This group of enzymes is collectively responsible for maintaining adequate pools of free ubiquitin and regulating the ubiquitination status of cellular proteins. The class of DUBs referred to as the ubiquitin-specific proteases (USP) family functions endoproteolytically to cleave Ub chains from a wide range of protein substrates. USP2a deubiquitinates fatty acid synthase (FASN) which has recently been identified as an emerging oncology target. To identify inhibitors of USP2a a cell-free assay was employed. This assay is a counterscreen against the reporter enzyme used to measure USP2a activity in the primary qHTS assay. The reporter enzyme is a protease (enterokinase, EK; EC 3.4.21.9), which is activated when a Ub sequence is cleaved by USP2a. The counterscreen assay is performed in the same buffer and conditions as the primary USP2a coupled assay but uses fully activated EK alone. The assay gives a fluorescent read-out at excitation/emission wavelengths of 485/531. The assay was provided by Progenra, Inc. and has been licensed for sale by LifeSensors, Inc.
NCGC Assay Protocol: The assay buffer, prepared fresh at the day of the assay, contains 20mM Tris-HCl pH 8.0, 2mM CaCl2, 2mM beta-Mercaptoethanol, 0.05% CHAPS. 3uL of 100 pM EK (50 pM final) was dispensed into a medium-binding black solid Kalypsys 1,536 well plate using the Kalypsys dispenser. The assay plate was then pinned with 23nL compounds in DMSO with the Kalypsys pintool in columns 5-48 (0.3% final DMSO concentration). The negative control was buffer/DMSO only in column 3. The assay plate is incubated at RT for 30min. Subsequently, 3uL of reporter substrate (25nM final) were dispensed into the plate using the Kalypsys dispenser. Plates were read after 10 min at RT on a ViewLux (Perkin Elmer) plate reader using the following wavelengths: Ex 485nm /Em 531nm. Data were normalized to the AC100 inhibition (buffer alone). Concentration-response curves were fitted to the normalized data and the concentration-response curves were then classified based on curve quality (r2), response magnitude and degree of measured activity. The time zero reading was used to flag fluorescence artifacts.
Potency is read from the fitted curve at half-maximal effect.

SMILES | Potency
CCCC1=C(C(=O)OCC)C2(C(=O)Nc3ccc(C)cc32)C(C#N)=C(N)O1 (centres undefined) | inactive
O=C1NC(=S)N(c2ccccc2)C(=O)/C1=C/c1ccco1 | 3.55 µM (active)
COc1ccc(NC(=O)c2c(C)nn(Cc3ccccc3Cl)c2Cl)cc1Cl | inactive
Nc1ccc(S(=O)(=O)N2CCCCC2c2cccnc2)cc1 (centres undefined) | inactive
CC(=Nc1ccc2c(c1)CCC2)c1c(O)n(C)c(=O)n(C)c1=O | inactive
O=c1[nH]c(=O)n(Cc2ccc(F)cc2)c(O)c1C=NCCCn1ccnc1 | inactive
O=C(O)c1cccc2c1NC(C(=O)O)C1CC(Sc3ccccc3[N+](=O)[O-])C(Cl)C21 (centres undefined) | 10 µM (active)
FC(F)(F)c1ccc2c(c1)N(CCCN1CCN(CCCl)CC1)c1ccccc1S2 | inactive
O=C(COc1ccc(S(=O)(=O)N2CCOCC2)cc1)N1CCN(Cc2ccc3c(c2)OCO3)CC1 | inactive
O=c1[nH]c(=S)n(Cc2ccco2)c(O)c1C=NCc1cccs1 | 8.91 µM (active)
O=C1NC(=O)[C@]2(Cc3ccccc3N3CCN(c4ccccc4)CC32)C(=O)N1Cc1ccccc1 (some centres undefined) | 10 µM (active)
COc1ccc(S(=O)(=O)Cc2ccc(C(=O)N3CCC4(CC3)OCCO4)o2)cc1 | inactive
Cc1nn(Cc2ccc(Cl)cc2Cl)c(Cl)c1C(=O)Nc1ccc(OC(F)F)cc1 | inactive
OC(c1ccncc1)(c1ccc(F)cc1)c1ccc(F)cc1 | inactive
NC(N)=N/N=C/c1ccc(N(c2ccccc2)c2ccccc2)cc1 | 8.91 µM (active)
O=C1CC(=O)N(Cc2ccccc2)C(=O)N1CCCCCCN1C(=O)CC(=O)N(Cc2ccccc2)C1=O | inactive
Clc1ccc(C(c2ccc(Cl)cc2)n2cc[n+](CC(OCc3ccc(Cl)cc3Cl)c3ccc(Cl)cc3Cl)c2)cc1 (centres undefined) | 3.16 µM (active)
O=C1NC(=O)N(Cc2ccco2)C(=O)/C1=C/C=C/c1ccco1 | 8.91 µM (active)
CC(C)N1C(=O)/C(=C/C=C/c2ccco2)C(=O)N(Cc2ccco2)C1=O | 7.94 µM (active)
